# Rows were chosen to be rich in hits. Some 19% of all compounds tested hit in one or more screens of this group.
# HT1080NT lethal – kills 2HG-producing HT-1080-NT fibrosarcoma cells; HT-1080-NT fibrosarcoma viability, CellTiter-Glo ATP luminescence, 48 h; Potency, µM (top dose mostly 46.1 µM), inactives show top-dose activity, negative = less viability, most hits filed as cytotoxic; hit rate 1.6% among 360,000;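 note: NT is the 2HG producing partner of a matched IDH1 knockdown line; potency is the fitted concentration of half-maximal effect; 0% = DMSO-treated cells and -100% = media-only wells without cells; nearly all actives have a fitted effect of over 55% in size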
#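 750 cells/well, RPMI + 5% FBS; 2 h settle, compound pin-transfer, 48 h at 37 degrees C. CellTiter-Glo 10 min RT, luminescence. Normalized to DMSO and media-only wells.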
# HT1080 IDH1KD tx – kills HT-1080 cells with IDH1 knockdown; Potency, µM (top dose mostly 46.1 µM), for inactives: at the top dose activity, negative = toxicity, most hits filed as cytotoxic; hit rate 2% among 360,000; HT-1080 IDH1 knockdown viability, ATP luminescence, 48 h;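 note: potency is the fitted concentration of half-maximal effect; 0% = DMSO wells and -100% = cell-free medium wells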
#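 Luminescent ATP read-out (CellTiter-Glo, 10 min at room temperature) after 48 h compound exposure at 37 °C gave viability of IDH1-knockdown HT-1080 cells. Activity was normalised to DMSO and cell-free wells, then fitted as concentration-response curves.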
# DT40 TDP1 CPT – DT40-hTDP1 cell growth loss with CPT; Potency, µM (top dose mostly 46.2 µM), without a hit: at the highest dose activity change, negative = growth inhibition, actives largely listed as inhibitors; chicken DT40 Tdp1-/-;hTDP1 cells + 20 nM CPT, ATP luminescence, 48 h; hit rate 12% among 420,000; AID 686979; note: potency is the fitted concentration of half-maximal effect; nearly all actives have a fitted effect of over 55% in size
#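 Chicken DT40 Tdp1-/- cells stably complemented with human TDP1 were seeded at 400 cells/well in medium containing 20 nM camptothecin, exposed to pin-transferred compounds, and grown at 37 °C for at least 48 hr. Viability was read as ATP luminescence.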
# TDP1 cell noCPT – qHTS for Inhibitors of human tyrosyl-DNA phosphodiesterase 1 (TDP1): qHTS in cells in absence of CPT. DT40 Tdp1-/- hTDP1 cells, no CPT, ATP luminescence, 48 h. Potency, µM (doses to about 46.2 µM), for the others: top-dose activity change, negative = growth inhibition, usual class: inhibitors. hit rate 15% among 420,000. AID 686978, 2013; note: potency is the fitted concentration of half-maximal effect; nearly all actives have a fitted effect of over 55% in size
#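 Readout: luminescence from CellTiter-Glo after 30 min in the dark at RT. Cells: DT40 Tdp1-/- with stable hTDP1, 400/well. Exposure: compounds alone, ≥48 hr, 37 °C.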
# IL1B secr inh – inflammasome signaling inhibition, IL-1 beta readout | hit rate 4.7% among 360,000 | activity change, % at 57.5 µM | THP-1 LPS/ATP IL-1B secretion, AlphaLISA, 16 h; active compounds read low; in the data active = activity change below about -50%; inconclusive = mostly about -30% to -49%
#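 THP-1 cells pretreated 1 hr with compounds (up to 57.5 uM final), then stimulated with LPS (250 ng/mL final) plus ATP (1.25 mM final); secreted IL-1B measured by AlphaLISA after 16 hr, decreased signal indicating inhibition.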
# Starred values were filed as active, the others as inactive; ? = inconclusive; · = no result shown; [ ] = dose if it differs, or a comment. Unless noted, calls come from the whole dose curve; as a rule, active = well fitted curve in the direction sought with a large enough effect; inconclusive = small, poorly fitted or top-dose-only effect, or another doubt; inactive = no such curve, though single readings can be large; an effect the other way counts as inactive or inconclusive. Unless noted, % is set by controls: 0 for no effect and ±100 for the full control effect.
SMILES,HT1080NT lethal,HT1080 IDH1KD tx,DT40 TDP1 CPT,TDP1 cell noCPT,IL1B secr inh
O=C(CSc1nc2sc3c(c2c(=O)n1-c1ccccc1)CCCC3)N/N=C/c1ccccc1C(=O)O,3%,3%,-3%,2%,-12
NS(=O)(=O)c1ccc(CCNCC(=O)NC2CC2)cc1,22%,5%,-3%,1%,13
Cc1ccc(C2N(c3ccc(Cl)cc3)C(=O)N3CCCN23)cc1 (centres undefined),1%,-2%,?,15µM*,-15
O=C(O)c1ccccc1C(=O)N1CC=C(c2ccccc2)CC1,4%,-5%,?,26µM*,21
CC(C)NC(=O)CN1C(=O)COc2ccc(S(=O)(=O)N3CCCCCC3)cc21,·,·,-1%,1%,·
CCCc1cc(=O)[nH]c(SCc2cc(C(=O)OC)c(C)o2)n1,-10%,-10%,1%,-11%,35
COc1ccccc1NC(=O)c1cc2c(cc1Cl)N1CCCCCC1=NS2(=O)=O,-1%,10%,1%,-23%,8
CCN(Cc1ccncc1)Cc1ccc2c(c1)CN(C(=O)c1cccc3c(C)c(C)[nH]c13)CCO2,·,·,-3%,-20%,·
COC(=O)C1=C(C)NC(=O)NC1c1cn(-c2ccccc2)nc1-c1ccc(OC)c(Br)c1 (centres undefined),·,·,-25%,?,·
COc1ccc(-c2nn(-c3ccccc3)cc2/C=N/O)cc1OC,-10%,-1%,?,26µM*,-11
Cn1c(=O)c2c(ncn2CC(=O)Nc2cc(S(=O)(=O)N3CCCCC3)ccc2Cl)n(C)c1=O,-6%,0%,?,?,10
COc1ccc(CCNc2ccncn2)cc1,-2%[9.24 µM],-5%,9.2µM*,15µM*,-5
CCCCOC(=O)c1ccc(NC(=O)/C(C#N)=C/c2ccc(C)o2)cc1,·,·,0%,-22%,·
CCN(CC)S(=O)(=O)c1ccc(N2CCc3cc(OC)c(OC)cc3C2)nc1,-12%,-14%,18µM*,?,-91*
CCOc1ccc(S(=O)(=O)Nc2cccc(N(C)S(C)(=O)=O)c2)cc1,-4%,-4%,23µM*,12µM*,0
CC[C@]12c3[nH]c4ccc(Cl)cc4c3CCN1C(=O)[C@@H](CC(=O)NCC13CC4CC(CC(C4)C1)C3)C[C@@H]2C(=O)N1CCN(C(=O)C2CC2)CC1,16µM*,23µM*,8.2µM*,3.3µM*,0
c1ccc(N2CCN(Cc3cccn3-c3nnc(N4CCN(C5CCCCC5)CC4)s3)CC2)cc1,·,·,-6%,-5%,·
C[C@H]1COC(=O)[C@H](CC(=O)OC(C)(C)C)C/C=C\C[C@@H](CC(=O)N(CCO)Cc2ccccc2)C(=O)N1,11%,16%,?,?,18
CC(C)OCCCNC(=O)c1c(N)n(/N=C/c2cccs2)c2nc3ccccc3nc12,17%,5%,?,?,-29
Cc1ccc2ccc(C(Nc3ccccn3)c3ccccc3)c(O)c2n1 (centres undefined),-30%,-22%,23µM*,18µM*,63
COc1cc(-c2oc3ccc(C)cc3c(=O)c2O)cc(OC)c1OC,·,·,5.8µM*,?,·
CC1(C(=O)Nc2ccc(Cl)c(Cl)c2)CCN1C(=O)CCC1CCCC1 (centres undefined),-26%,3%,23µM*,23µM*,4
CN1CCS/C1=C/C=C1\SC(=S)N(CC(=O)O)C1=O,-2%,0%,-5%,-25%,13
Cc1cccc(NC2=C(NCCO)C(=O)c3ccccc3C2=O)c1,?,-29%,16µM*,21µM*,-57*
CC[C@@]1(C(=O)OC)N[C@H](CN(C)S(=O)(=O)c2ccccc2)[C@@H]2C(=O)N(C)C(=O)[C@@H]21,11%,9%,-1%,-10%,4
SMILES,HT1080NT lethal,HT1080 IDH1KD tx,DT40 TDP1 CPT,TDP1 cell noCPT,IL1B secr inh
Cc1cc(C)c2cccc(NC(=S)NC(=O)c3ccccc3)c2n1,2.5µM*,2.8µM*,16µM*,13µM*,22
CC(C)CCN1CCC(n2nccc2NC(=O)c2ccc3c(c2)OCO3)CC1,5%,-2%,16%,-9%,-67*
Cc1ccccc1NC(=O)c1cccc2nc3ccccc3nc12,-9%,-1%,?,23µM*,-18
COC(=O)c1ccc2c(c1O)C(=O)c1ccccc1C2=O,?,?,23µM*,21µM*,?
CC(C)Nc1nc2ccccc2c(=O)[nH]1,0%,1%,16µM*,?,24
COc1ccc(NC(=O)c2cccs2)cn1,?,26%,-14%,-14%,-4
Cc1ccc(Cn2c(=O)c3cccnc3n(CC(=O)Nc3cc(Cl)ccc3C)c2=O)cc1,·,·,-22%,?,·
O=C(COC(=O)C1=Cc2ccccc2OC1)NCc1ccc(F)cc1,0%,4%,7%,-2%,14
CCn1c(=N)n(CC(=O)c2ccc(OC)cc2)c2ccccc21,-7%,-14%,?,?,?
O=C(c1cccc(-c2nnc(-c3ccccc3)o2)c1)N1CCCCC1,-12%,6%,?,15µM*,0
Fc1ccccc1NC(=S)NCCc1cccc(Cl)c1,-19%,-25%,8.2µM*,7.3µM*,-88*
Cc1ccc(F)cc1C(=O)N1CCCCC1c1cc(C(=O)Nc2ccc(F)c(Cl)c2)no1 (centres undefined),-13%,-16%,21µM*,15µM*,-19
C/C(=N\NC(=O)Cn1cc([N+](=O)[O-])cn1)c1ccc(O)cc1,4%,-3%,-28%,-3%,-6
O=C(Nc1nc(=O)n(C(=O)C2CC2)s1)c1ccccc1,13%,-8%,21µM*,23µM*,?
CC(C)(C)C1CCC(C(=O)OCC(=O)N2CCOCC2)CC1 (centres undefined),-4%,8%,2%,-13%,25
CCCCNC(=O)C(NC(=O)c1ccc(C(F)(F)F)cc1)C(=O)c1ccccc1 (centres undefined),18%,17%,-16%,4%,17
Cc1ccc2[nH]c(=O)c(CN(Cc3ccccc3)Cc3nnnn3C3CCCC3)cc2c1,5%,-4%,21µM*,?,-72*
CCOC(=O)c1c(NC(=O)Cn2ccsc2=N)sc(C)c1C,-2%,-10%,-1%,-20%,-23
O=C(CSc1ccc(Br)cc1)Nc1cccc(S(=O)(=O)N2CCOCC2)c1,-6%,-12%,?,?,?
C=CCn1c(C)cc(C2=NNC(=NC(C)(C)C)SC2)c1C,-21%,-25%,?,?,-77*

# Source: PubChem BioAssay (National Center for Advancing Translational Sciences (NCATS))
